From PubChem BioAssay
The entries come from a sample that favours hits as a whole.
RGS12 GoLoco inh: qHTS Assay for Inhibitors of RGS12 GoLoco Motif Activity (Red Fluorophore); Potency, µM (doses to about 61.6 µM), inactives show at the highest dose activity, negative = inhibition, most hits filed as inhibitors; Gai1:RGS12 GoLoco peptide FP, rhodamine, 10 min; 0.44% of 230,000 active; active = well fitted inhibition curve with a large enough effect, not every such curve was filed as active; inactive = no such curve, though single readings can be large or run the other way; note: nearly all actives have a fitted effect of over 30% in size
Target sequence (P63096 whole entry, looked up): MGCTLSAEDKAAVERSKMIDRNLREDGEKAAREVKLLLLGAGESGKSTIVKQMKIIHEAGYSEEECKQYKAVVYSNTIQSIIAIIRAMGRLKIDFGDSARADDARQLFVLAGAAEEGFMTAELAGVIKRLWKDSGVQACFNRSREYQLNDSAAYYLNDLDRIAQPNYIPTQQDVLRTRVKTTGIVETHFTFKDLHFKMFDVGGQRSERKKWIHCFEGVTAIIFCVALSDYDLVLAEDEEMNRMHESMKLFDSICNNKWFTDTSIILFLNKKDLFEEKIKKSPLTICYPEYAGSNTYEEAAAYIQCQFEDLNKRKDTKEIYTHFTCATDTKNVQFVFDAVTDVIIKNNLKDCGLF
IMPase Li inh: qHTS Assay for Identifying the Cell-Membrane Permeable IMPase Inhibitors: Potentiation with Lithium; CHO-M1 cells, IP1 TR-FRET (IP-One), carbachol + lithium; Potency, µM (highest dose often 59.4 µM), without a hit: at the top dose activity, negative = IMPase inhibition, usual class: inhibitors; 0.35% of 210,000 active;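 note: IP1 builds up when IMPase is blocked and the TR-FRET signal falls; plate controls were basal vehicle for no effect and high inhibitor control for full effect; nearly all actives have a fitted effect of over 50% in size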
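CHO cells stably expressing M1 receptor (2000/well) were cultured 16–30 h, then exposed to compounds with a small lithium addition for 30 min at 37C. IP1 was measured by TR-FRET competition; AC50 from Hill fits.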
MBNL1 CUG block: qHTS Assay for Inhibitors of MBNL1-poly(CUG) RNA binding | Potency, µM (top dose mostly 57.5 µM), inactives show at the top dose activity change, negative = inhibition, hits mostly inhibitors | 0.036% of 280,000 active | TR-FRET MBNL1-His/biotin-(CUG)12 binding, 665/545 ratio | Muscleblind-like protein 1 (Homo sapiens), Q9NR56; active = well fitted inhibition curve with a large enough effect in the signal ratio, with a control signal flat, not every such curve was filed as active; inconclusive = small, poorly fitted or top-dose-only effect, or effect the other way, or a change in a side signal; inactive = no such curve, though single readings can be large or run the other way; the % refers to the signal ratio
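TR-FRET readout: Ex 340 nm, 665/545 nm emission ratio, normalized to buffer-only (basal) and MBNL1-(CUG)12 controls. Complex of MBNL1-His with Biotin-(CUG)12, compounds 92 nM–58 uM, incubated 60 min at room temperature.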
NPSR antag: qHTS Assay for Antagonists of the Neuropeptide S Receptor: cAMP Signal Transduction | Q6W5P4 | CHO-NPSR cells, cAMP TR-FRET, antagonist mode | Potency, µM (doses to about 38.3 µM), for inactives: top-dose activity change, negative = inhibition, usual class: inhibitors | 1% of 220,000 active | AID 1461, 2008; note: nearly all actives have a fitted effect of over 50% in size
Target sequence (Q6W5P4 whole entry, looked up): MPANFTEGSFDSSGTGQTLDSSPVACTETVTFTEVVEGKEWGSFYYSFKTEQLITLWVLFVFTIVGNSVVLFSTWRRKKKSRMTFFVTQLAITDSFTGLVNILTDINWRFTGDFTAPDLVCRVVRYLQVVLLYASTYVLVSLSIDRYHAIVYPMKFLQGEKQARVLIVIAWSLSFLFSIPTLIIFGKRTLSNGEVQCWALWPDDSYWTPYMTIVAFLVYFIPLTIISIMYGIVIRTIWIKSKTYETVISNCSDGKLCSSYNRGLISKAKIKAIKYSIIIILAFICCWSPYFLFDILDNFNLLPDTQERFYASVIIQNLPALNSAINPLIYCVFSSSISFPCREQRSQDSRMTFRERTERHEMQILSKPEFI
Tb PFK inh: qHTS Assay to Find Inhibitors of T. brucei phosphofructokinase | ATP-dependent 6-phosphofructokinase (Trypanosoma brucei brucei), O15648 | T. brucei PFK, ADP-Glo luminescence | Potency, µM (series often up to 57.5 µM), for the others: at the highest dose activity, negative = inhibition, most hits filed as inhibitors | 0.17% of 330,000 active;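 note: 0% = uninhibited 1x PFK enzyme wells and -100% = no-enzyme wells; nearly all actives have a fitted effect of over 60% in size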
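ADP-Glo luminescence quantified ADP after 45 min at room temperature, with 1.25 nM T. brucei PFK, 0.1 mM ATP and 0.5 mM fructose-6-phosphate in pH 8.0 TEA buffer. qHTS titrations up to 57 µM; curves classified by quality.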
* marks the source's active call; other numbers are inactive results; [ ] = remark or other dose. Unless noted, calls come from the whole dose curve; as a rule, active = well fitted curve in the direction sought with a large enough effect; inconclusive = small, poorly fitted or top-dose-only effect, or another doubt; inactive = no such curve, though single readings can be large; an effect the other way counts as inactive or inconclusive. Unless noted, % is set by controls: 0 for no effect and ±100 for the full control effect; potency is the fitted concentration of half-maximal effect.

`O=C(Nc1ccc(Cl)cc1)c1ccc2nsnc2c1` gave RGS12 GoLoco inh -7%, IMPase Li inh -8%, MBNL1 CUG block inconclusive, NPSR antag -8% and Tb PFK inh -5%.
C=CCn1c(=NC(=O)c2cc(Cl)sc2Cl)sc2cc(S(N)(=O)=O)ccc21 was read as RGS12 GoLoco inh 18%, IMPase Li inh 3%, MBNL1 CUG block 56%, NPSR antag -38% and Tb PFK inh 5%.
Screening Brc1ccc(-c2nc(N/N=C/c3cccnc3)c3ccccc3n2)cc1 returned RGS12 GoLoco inh 8%, IMPase Li inh 42%[38.3 µM], MBNL1 CUG block 3%, NPSR antag 10µM* and Tb PFK inh -2%.
`CCOC(=O)N1CCc2c(sc(NC(=O)c3ccc(Cl)s3)c2C(N)=O)C1` gave RGS12 GoLoco inh 64%, IMPase Li inh 10%, MBNL1 CUG block -6%, NPSR antag 2.5µM* and Tb PFK inh 21%.
COc1ccc(C(=O)NCC2COc3ccccc3O2)cc1S(=O)(=O)N1CCOCC1 (stereo not drawn) was read as Tb PFK inh 6%.
Screening [O]=[Bi][O]C(=O)[O][Bi]=[O] returned RGS12 GoLoco inh -8%.
`Cn1c(=O)c2c(ncn2CC(=O)N2CCN(S(=O)(=O)c3ccccc3)CC2)n(C)c1=O` gave MBNL1 CUG block -3% and Tb PFK inh -1%.
C=CCn1c(SCC(=O)NCc2ccco2)nc2sc3c(c2c1=O)CCCC3 was read as RGS12 GoLoco inh 1%, IMPase Li inh 3%[38.3 µM], MBNL1 CUG block 3%, NPSR antag -3%[46.1 µM] and Tb PFK inh -3%.
For N#Cc1c(Cl)nc(-c2ccncc2)nc1-c1ccccc1 the results were MBNL1 CUG block -7% and Tb PFK inh -3%.
For O=C(CCC(=O)Nc1nnc(C2CCCCC2)s1)NCc1cccs1 the results were RGS12 GoLoco inh -4%, IMPase Li inh 14µM*, MBNL1 CUG block -8%, NPSR antag 5%[46.1 µM] and Tb PFK inh 2%.
O=[N+]([O-])c1cccc(S(=O)(=O)Nc2nc3ccccc3nc2Nc2cccc(S(=O)(=O)N3CCCCC3)c2)c1 was read as RGS12 GoLoco inh 1%, IMPase Li inh 21%, MBNL1 CUG block -1%, NPSR antag 6.3µM* and Tb PFK inh 4%.
For S=c1[nH]nc(-c2ccccc2)o1 the results were RGS12 GoLoco inh -7%, IMPase Li inh 11µM*, MBNL1 CUG block 87%, NPSR antag -17%[46.1 µM] and Tb PFK inh -1%[0.46 µM].
For COc1ccc(-c2n(CC(=O)OC3CC(C)CCC3C(C)C)c3ccccc3[n+]2C)cc1 (stereo not drawn) the results were RGS12 GoLoco inh 176%, IMPase Li inh 20%, MBNL1 CUG block -1%, NPSR antag 15% and Tb PFK inh -2%.
Cc1ccccc1S(=O)(=O)Nc1nc2ccccc2nc1Cl was read as RGS12 GoLoco inh -11%, IMPase Li inh 3.5µM*, MBNL1 CUG block 26%, NPSR antag -49% and Tb PFK inh 9%.
Screening COc1ccc(CN(CCC(c2ccccc2)c2ccc(OC(C)C)cc2)C(=O)CCl)cc1OC (stereo not drawn) returned RGS12 GoLoco inh 14%, IMPase Li inh 14%, MBNL1 CUG block inconclusive, NPSR antag 10µM* and Tb PFK inh 5%.
Screening Cc1cccc(NC2=C/C(=N/S(=O)(=O)c3cccs3)c3ccccc3C2=O)c1 returned RGS12 GoLoco inh 19%, IMPase Li inh -7%, MBNL1 CUG block inconclusive, NPSR antag 5µM* and Tb PFK inh 0%.
Screening O=C(NC1CCCCC1)C(c1ccc2ncccc2c1)N(Cc1ccc2c(c1)OCO2)C(=O)c1ccc2c(c1)OCCO2 (stereo not drawn) returned RGS12 GoLoco inh 3%, IMPase Li inh -1%, NPSR antag -8% and Tb PFK inh 1%.
`CCOC(=O)C1=C(c2ccccc2)O/C(=C(/C#N)C(F)(F)F)S1` gave RGS12 GoLoco inh 10%, IMPase Li inh 2%[38.3 µM], MBNL1 CUG block 12%, NPSR antag 7.9µM* and Tb PFK inh 0%.
For CCOC(=O)c1c(NC(=O)c2ccco2)sc2c1CCCCC2 the results were RGS12 GoLoco inh 0%, IMPase Li inh 22%[38.3 µM], MBNL1 CUG block 2%, NPSR antag inconclusive and Tb PFK inh -4%.
`Cc1ccc(-c2nc(NC(=O)CSc3nnnn3-c3ccccc3)ns2)cc1` gave RGS12 GoLoco inh 13%, IMPase Li inh 10µM*, MBNL1 CUG block -7%, NPSR antag 7%[46.1 µM] and Tb PFK inh -1%.
`O=C1c2ccc(O)c(O)c2C(=O)c2c(O)ccc(O)c21` gave RGS12 GoLoco inh -25% and IMPase Li inh 141%.
COc1ccc(NC2=CC(=O)CC(c3ccccc3)C2)c(OC)c1 (stereo not drawn) was read as RGS12 GoLoco inh 9%, IMPase Li inh 9%[38.3 µM], MBNL1 CUG block 3%, NPSR antag 2%[46.1 µM] and Tb PFK inh 4%.
Screening CCCCc1nc(SCC(=O)Nc2cccc(Cl)c2)n[nH]1 returned MBNL1 CUG block 4% and Tb PFK inh -4%.
Screening CC[n+]1c(C)cc2c(sc3ccccc32)c1C returned RGS12 GoLoco inh 4.5µM*, IMPase Li inh 9%, MBNL1 CUG block inconclusive, NPSR antag 5% and Tb PFK inh 4%.
`Oc1c(CN2CCc3ccccc3C2)cc(Cl)c2cccnc12` gave RGS12 GoLoco inh -9%, IMPase Li inh 21%[38.3 µM], MBNL1 CUG block 37%, NPSR antag 6.3µM* and Tb PFK inh -5%.
For CSCC(C)N1CCC(Oc2cccc(C(=O)NCc3ccccn3)c2)CC1 (stereo not drawn) the results were MBNL1 CUG block -1% and Tb PFK inh 3%.
Screening COc1ccc(C(=O)CSc2nc(N)nc(SC)c2C#N)cc1 returned RGS12 GoLoco inh -2%, IMPase Li inh 6.3µM*, MBNL1 CUG block 17%, NPSR antag 10%[46.1 µM] and Tb PFK inh 6%.
For Cc1ccc(NC(=O)CCCn2c(=S)[nH]c3ccsc3c2=O)cc1C the results were MBNL1 CUG block 6% and Tb PFK inh -2%.
`O=C(/C(=C/c1ccc(Cl)cc1)c1nc2ccccc2[nH]1)c1cccs1` gave RGS12 GoLoco inh 28%, IMPase Li inh 58%[38.3 µM], MBNL1 CUG block 1%, NPSR antag 2µM* and Tb PFK inh -7%.
Screening Nc1cc(C(=O)O)c(N)c2c1C(=O)c1ccccc1C2=O returned RGS12 GoLoco inh -11%, MBNL1 CUG block inconclusive, NPSR antag 3.2µM* and Tb PFK inh -12%.
Screening O=[N+]([O-])/C=C/c1cn(Cc2ccccc2)c2ccccc12 returned RGS12 GoLoco inh -8%, IMPase Li inh 23%[38.3 µM], MBNL1 CUG block -3%, NPSR antag 10µM* and Tb PFK inh -4%.
For CCOC(=O)c1c(CSc2ccc(C)cc2)n(C)c2cc(Br)c(O)c(CN(C)C)c12 the results were RGS12 GoLoco inh -6%, IMPase Li inh 11%, MBNL1 CUG block 0%, NPSR antag inconclusive and Tb PFK inh 0%.
`COc1cc2[nH]c(=O)n(C3CCCCC3)c(=O)c2cc1OC` gave RGS12 GoLoco inh -3%, IMPase Li inh 3%[38.3 µM], MBNL1 CUG block 1%, NPSR antag -13%[46.1 µM] and Tb PFK inh 2%.
